From PubChem BioAssay (NCI)
About 79,000 compounds went through this panel and 15% of them were active in at least one assay; those are over-represented in the sample as a whole. Calls of active or inactive are those of the source. No stated cut-off is given here; in the data, active means growth inhibition above about 70%; inactive means the rest.

Assay: NCI Yeast Anticancer Drug Screen. Data for the rad50EPP+ strain (AID 151);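 further: 0% = growth of vehicle-treated control cultures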
Conditions: S. cerevisiae rad50 mutant strain, at 3.7 µM, hits give high values
Outline: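 Compounds were applied to the rad50EPP+ yeast strain, which bears a defined DNA repair alteration, and growth inhibition was determined relative to vehicle-treated cultures.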

SMILES	growth inhibition
COc1ccc2nc3cccc([N+](=O)[O-])c3c(NCCNCCN(C)C)c2c1	0% (inactive)
Cc1cccc(/C=N/NC(=S)NC2CCCCC2)n1	-8% (inactive)
COC(=O)C(=O)c1c(-c2ccc(Cl)c(Cl)c2)[nH]c2[nH]n(-c3ccccc3)c(=O)c2c1=O	0% (inactive)
c1ccc([P+](CCN2Cc3ccccc3C2)(c2ccccc2)c2ccccc2)cc1	-15% (inactive)
Cc1cc(C)c2[s+]snc2c1	5% (inactive)
CC(C)(Br)C(=O)/C=C/c1ccccc1	51% (inactive)
Cc1ccc(S(=O)(=O)NC(=O)C2C(=O)CC3(CCCCC3)CC2=O)cc1	-21% (inactive)
NC(=S)N1N=C2c3ccccc3CC[C@H]2[C@@H]1c1ccc(Cl)cc1	-10% (inactive)
O=[N+]([O-])/C=C/c1cc2ccc3ccccc3c2[nH]1	94% (active)
O=C1C(=C2CCCC2)CCC1CN1CCCCC1 (stereo unspecified)	36% (inactive)
OC(CC(O)(C(F)(F)F)C(F)(F)F)c1ccc(C(O)CC(O)(C(F)(F)F)C(F)(F)F)cc1 (stereo unspecified)	0% (inactive)
COc1cc2c(cc1OC)[C@@H](Nc1ccc(C#N)cc1)C1COC(=O)[C@@H]1C2c1cc(OC)c(O)c(OC)c1 (stereo partly specified)	-11% (inactive)
O=c1cccccc1[O-].O=c1cccccc1[O-].O=c1cccccc1[O-].[Eu+3]	-1% (inactive)
O=C1c2ccccc2C(=O)c2sc(Nc3ccccc3Cl)nc21	27% (inactive)
NC(CCCCCCCCCCCCC(N)C(=O)c1ccccc1)C(=O)c1ccccc1 (stereo unspecified)	-1% (inactive)
CC1=C(C)C(=O)C2=C(OCCO2)C1=O	-3% (inactive)
c1ccc(-c2cc(C3CO3)c3ccccc3n2)cc1 (stereo unspecified)	6% (inactive)
S=C1C(=Nc2ccccc2)N(c2ccccc2)/C(=N\c2ccccn2)N1c1ccccc1	-4% (inactive)

SMILES	growth inhibition
CCC(OC(C)=O)C1CC(C(C)C)CCC1C (stereo unspecified)	0% (inactive)
CC(C)=CCc1c2c(c(O)c3c(=O)c(-c4ccc(O)c(O)c4)coc13)C=CC(C)(C)O2	-42% (inactive)
O=C(NC(N1CCN(c2cc3c(cc2F)c(=O)c(C(=O)O)cn3C2CC2)CC1)(C(F)(F)F)C(F)(F)F)c1ccccc1	-1% (inactive)
Fc1cc(F)c(F)c(S)c1F	-18% (inactive)
COc1ccc2cc3c4cc5c(cc4cc[n+]3cc2c1OC)OCO5	20% (inactive)
CCCCCCCCNCCCCCCCC	-1% (inactive)
Nc1cc(Cl)ccc1Nc1ccccc1	-21% (inactive)
O=C(/C(=C/c1ccc(O)cc1)c1ccccc1)c1ccccc1	-2% (inactive)
O=Cc1ccccc1C=O	-13% (inactive)
C1=CCN([B-](c2ccccc2)[C+]2CCCCC2)C=C1	-4% (inactive)
CC/C(=C(\c1ccccc1)c1ccc(OCC[N+](C)(C)C)cc1)c1ccccc1	18% (inactive)
O=S(=O)(c1cccc(C(F)(F)F)c1)N1c2ccccc2-n2cccc2C1c1cccnc1 (stereo unspecified)	-45% (inactive)
Nc1ccc2c(c1)C(=O)c1c(F)cccc1-2	21% (inactive)
CN(C)/C(=N/C(=S)Nc1ccccc1)SCc1ccccc1	1% (inactive)
CCN(CC)C(=S)N/N=C(\C)c1ccccc1O	-7% (inactive)
CC(C)OC(=O)NNc1cc(Cl)ccc1Cl	27% (inactive)
CC(C)CCC[C@@H](C)[C@H]1CC[C@H]2[C@@H]3CC[C@H]4C[C@H](N)CC[C@]4(C)[C@H]3CC[C@]12C	2% (inactive)
O=C1c2ccccc2-c2ccc(N=Cc3ccccc3)cc21	24% (inactive)
